Measured values published in PubChem BioAssay (EPA / NIEHS).
Calls of active or inactive are those of the source. The calls were made as follows: active = hit-call score of the fitted dose curve at least 0.9, where 1 is the maximum; inactive = score below 0.9.

Assays:
[1] = ATG_AP_1_CIS: Attagene CIS-FACTORIAL HepG2 Assay for human Activator Protein 1 (AP-1) (AID 2282931); details: HepG2 Attagene cis-factorial AP-1 reporter mRNA; actives raise or lower the signal
Summary of the method: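 HepG2, transient cis-reporter transfection; 24 h; readout RT-PCR/CE fluorescence; DMSO baseline, gain and loss fitted.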

[2] = ATG_AP_2_CIS: Attagene CIS-FACTORIAL HepG2 Assay for human Activator Protein 2 (AP-2) (AID 2282932); details: HepG2 AP-2 cis-reporter, Attagene transcription factor profiling; actives raise or lower the signal
Summary of the method: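 HepG2 cells were transiently transfected with multiple cis-promoter reporter transcription units and dosed for 24 h. Reporter mRNA was measured by RT-PCR with capillary electrophoresis fluorescence; bidirectional fits relative to DMSO baseline.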

[3] = ATG_BRE_CIS: Attagene CIS-FACTORIAL HepG2 Assay for human Bone Morphogenetic Protein (BMP) Response Element (BRE) (AID 2282933); details: HepG2 BMP response element reporter, Attagene transcription factor profiling; actives raise or lower the signal
Summary of the method: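 Multiplexed cis-reporter assay, HepG2, 24 h exposure. mRNA from reporter units quantified via RT-PCR/CE; DMSO baseline; bidirectional curve fit.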

[4] = biological target: Retinoic acid receptor alpha (Homo sapiens) (UniProt P10276); test: ATG_DR5_RAR_CIS: Attagene CIS-FACTORIAL HepG2 Assay for human Retinoic Acid Receptor Alpha (RARE), DR5 submotif (AID 2282934); details: HepG2 Attagene cis-factorial RARE DR5 reporter, mRNA; actives raise or lower the signal
Summary of the method: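 Endpoint fitted in both directions relative to DMSO as negative control. It reflects DR5 cis-element reporter mRNA induction in transiently transfected HepG2 cells, measured 24 h after dosing through RT-PCR and fluorescent capillary electrophoresis.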

[5] = biological target: Transcription factor E2F1 (Homo sapiens) (UniProt Q01094); test: ATG_E2F_CIS: Attagene CIS-FACTORIAL HepG2 Assay for human E2F Transcription Factor 1 (AID 2282935); details: HepG2 Attagene cis-reporter, E2F reporter RNA transcripts; actives raise or lower the signal
Summary of the method: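 HepG2 cells transiently transfected with multiplexed cis-element reporter units, dosed for 24 h. Reporter mRNA measured by RT-PCR, 6-FAM primer-extension labeling, HpaI digestion and capillary electrophoresis; bidirectional fit versus DMSO baseline.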

[6] = ATG_E_Box_CIS: Attagene CIS-FACTORIAL HepG2 Assay for human Enhancer Box (E-box) (AID 2282936); details: HepG2 E-box cis-reporter transcription, actives raise or lower the signal
Summary of the method: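 HepG2 cells transiently transfected with multiplexed cis-element reporter units sensing endogenous transcription factor activity; 24 h compound exposure. Reporter mRNA measured by RT-PCR, 6-FAM primer extension, HpaI digestion and capillary electrophoresis; bidirectional fit versus DMSO.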

[7] = ATG_M_61_CIS: Attagene CIS-FACTORIAL HepG2 Assay for M61 Transcription Factor (Internal Marker) (AID 2282937); details: HepG2 Attagene CIS-FACTORIAL M61 internal marker reporter; actives raise or lower the signal
Summary of the method: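 Transfect HepG2 with MRTUs; dose 24 h; isolate RNA; reverse-transcribe with DNase I treatment; PCR-amplify, FAM-label and cut with HpaI for 2 h at 37 C; resolve by CE. Bidirectional fitting against DMSO.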

[8] = ATG_EGR_CIS: Attagene CIS-FACTORIAL HepG2 Assay for human Early Growth Response 1 (EGR1) (AID 2282938); details: HepG2 Attagene CIS-FACTORIAL EGR reporter mRNA; actives raise or lower the signal
Summary of the method: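 After a 24 h treatment of transiently transfected HepG2 cells, total RNA was reverse-transcribed and reporter sequences PCR-amplified, labelled and run on capillary electrophoresis. Reporters sit under cis-regulatory promoters sensing endogenous factors.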

[9] = ATG_M_19_CIS: Attagene CIS-FACTORIAL HepG2 Assay for M19 Transcription Factor (Internal Marker) (AID 2282939); details: HepG2 Attagene CIS-FACTORIAL M19 internal marker reporter; actives raise or lower the signal
Summary of the method: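 Signals come from fluorescence of labelled reporter-specific PCR fragments resolved by capillary electrophoresis, following 24 h treatment of HepG2 cells transfected with cis-promoter reporter units; activity was fitted in both directions relative to DMSO.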

[10] = ATG_ERE_CIS: Attagene CIS-FACTORIAL HepG2 Assay for Estrogen Response Element (ERE) (AID 2282940); details: HepG2 ERE cis-reporter, Attagene RNA transcript; actives raise or lower the signal
Summary of the method: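 Fluorescence of capillary-separated, FAM-labelled reporter cDNA fragments indicates reporter mRNA levels in HepG2 cells exposed to chemicals for 24 h. Transient transfection with cis-regulated units; data fitted in both directions against DMSO.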

[11] = ATG_Ets_CIS: Attagene CIS-FACTORIAL HepG2 Assay for human Erythroblast Transformation Specific (ETS) (AID 2282941); details: HepG2 ETS cis-reporter transcription, actives raise or lower the signal
Summary of the method: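 Steps: transfect HepG2 with multiple reporter units; treat compound 24 h; isolate RNA, DNase-treat, reverse-transcribe; PCR-amplify, label with 6-FAM, digest with HpaI; separate by capillary electrophoresis. Activity fitted both directions versus DMSO.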

[12] = biological target: Hepatocyte nuclear factor 3-beta (Homo sapiens) (UniProt Q9Y261); test: ATG_FoxA2_CIS: Attagene CIS-FACTORIAL HepG2 Assay for human Forkhead box A2 (FOXA2) (AID 2282942); details: HepG2 cis-reporter transcription factor activity, 24 h; actives raise or lower the signal
Summary of the method: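 24 h dosing of HepG2 bearing cis-reporter constructs; mRNA readout by RT-PCR/CE fluorescence; bidirectional fit, DMSO baseline.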

[13] = ATG_FoxO_CIS: Attagene CIS-FACTORIAL HepG2 Assay for human Forkhead box O (FoxO) (AID 2282943); details: HepG2 Attagene cis-reporter, FoxO element, mRNA; actives raise or lower the signal
Summary of the method: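 Values reflect reporter mRNA induction or loss in HepG2 cells 24 h post-dosing, fitted bidirectionally with DMSO as negative control and baseline. Detection used RT-PCR and fluorescence capillary electrophoresis.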

[14] = ATG_GATA_CIS: Attagene CIS-FACTORIAL HepG2 Assay for human GATA Binding Protein (AID 2282944); details: HepG2 GATA cis-element reporter, Attagene multiplex mRNA; actives raise or lower the signal
Summary of the method: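 After transfecting HepG2 cells with multiple cis-regulated reporter units, chemicals are dosed for 24 h; isolated RNA undergoes RT-PCR and fluorescent labeling before capillary electrophoresis, with activity expressed against DMSO.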

[15] = ATG_GLI_CIS: Attagene CIS-FACTORIAL HepG2 Assay for human Zinc Finger Protein GLI1 (AID 2282945); details: HepG2, Attagene cis-factorial reporter mRNA, GLI element; actives raise or lower the signal
Summary of the method: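 HepG2 cells transiently transfected with cis-promoter multiplexed reporter units report endogenous transcription factor activity. After 24 h chemical exposure, reporter mRNA was quantified by RT-PCR, 6-FAM labelling, HpaI digestion and capillary electrophoresis, with bidirectional fitting against DMSO.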

[16] = biological target: Bile acid receptor (Homo sapiens) (UniProt Q96RI1); test: ATG_IR1_CIS: Attagene CIS-FACTORIAL HepG2 Assay for human Nuclear Receptor Subfamily 1 Group H Member 4 (NR1H4), IR1 submotif (AID 2282946); details: IR1 reporter transcription, actives raise or lower the signal
Summary of the method: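 Transient MRTU transfection, HepG2; 24 h dosing; RNA → RT-PCR → 6-FAM primer extension → HpaI digest → capillary electrophoresis fluorescence. Gain/loss of signal fitted relative to DMSO.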

[17] = ATG_GRE_CIS: Attagene CIS-FACTORIAL HepG2 Assay for human Glucocorticoid Response Elements (GRE) (AID 2282947); details: HepG2 GRE cis-reporter, Attagene multiplex mRNA; actives raise or lower the signal
Summary of the method: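 HepG2 cells transiently transfected with multiple cis-promoter reporter units measure endogenous TF activity; 24 h compound exposure. Reporter mRNA quantified by RT-PCR, FAM labelling, HpaI digestion and capillary electrophoresis; bidirectional fit vs DMSO baseline.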

[18] = ATG_ISRE_CIS: Attagene CIS-FACTORIAL HepG2 Assay for human Interferon Regulatory Factor 1 (IRF1) binding to an Interferon-Stimulated Response Element (ISRE) (AID 2282948); details: HepG2 ISRE cis-reporter (Attagene), mRNA transcription readout; actives raise or lower the signal
Summary of the method: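 Transfected HepG2 (multiple reporter transcription units, cis elements) dosed 24 h. RNA → oligo(dT) RT → PCR → 6-FAM primer extension → HpaI → CE. DMSO = negative control/baseline.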

[19] = ATG_M_32_CIS: Attagene CIS-FACTORIAL HepG2 Assay for M32 Transcription Factor (Internal Marker) (AID 2282949); details: HepG2 Attagene cis-factorial M32 reporter, mRNA; actives raise or lower the signal;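 also: background control marker of the multiplexed CIS panel rather than a real target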
Summary of the method: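 Internal background marker read-out: RT-PCR/capillary electrophoresis fluorescence of reporter transcripts from transiently transfected HepG2 cells after 24 h chemical exposure. Activity fitted bidirectionally relative to DMSO negative control.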

[20] = ATG_M_06_CIS: Attagene CIS-FACTORIAL HepG2 Assay for M06 Transcription Factor (Internal Marker) (AID 2282950); details: HepG2 Attagene CIS-FACTORIAL M06 internal marker reporter; actives raise or lower the signal
Summary of the method: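 HepG2 liver cells, 24 h exposure. Reporter transcripts from transfected cis-element constructs quantified by RT-PCR/capillary electrophoresis fluorescence. Bidirectional curve fit against DMSO.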

Measured: AC50

Chain of Transcription factor E2F1 (Homo sapiens) (Q01094 whole entry, looked up): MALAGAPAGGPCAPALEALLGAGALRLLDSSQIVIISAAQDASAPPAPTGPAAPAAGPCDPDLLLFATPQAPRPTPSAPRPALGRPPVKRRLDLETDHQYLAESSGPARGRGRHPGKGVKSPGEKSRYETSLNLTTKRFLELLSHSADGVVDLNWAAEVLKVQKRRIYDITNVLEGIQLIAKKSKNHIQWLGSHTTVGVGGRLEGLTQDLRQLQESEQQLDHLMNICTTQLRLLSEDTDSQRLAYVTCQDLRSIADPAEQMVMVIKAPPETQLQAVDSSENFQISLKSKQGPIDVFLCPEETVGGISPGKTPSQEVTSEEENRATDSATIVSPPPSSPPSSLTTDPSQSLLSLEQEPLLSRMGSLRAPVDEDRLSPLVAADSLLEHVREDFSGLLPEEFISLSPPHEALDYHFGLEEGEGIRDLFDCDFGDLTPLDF
Chain of Hepatocyte nuclear factor 3-beta (Homo sapiens) (Q9Y261 whole entry, looked up): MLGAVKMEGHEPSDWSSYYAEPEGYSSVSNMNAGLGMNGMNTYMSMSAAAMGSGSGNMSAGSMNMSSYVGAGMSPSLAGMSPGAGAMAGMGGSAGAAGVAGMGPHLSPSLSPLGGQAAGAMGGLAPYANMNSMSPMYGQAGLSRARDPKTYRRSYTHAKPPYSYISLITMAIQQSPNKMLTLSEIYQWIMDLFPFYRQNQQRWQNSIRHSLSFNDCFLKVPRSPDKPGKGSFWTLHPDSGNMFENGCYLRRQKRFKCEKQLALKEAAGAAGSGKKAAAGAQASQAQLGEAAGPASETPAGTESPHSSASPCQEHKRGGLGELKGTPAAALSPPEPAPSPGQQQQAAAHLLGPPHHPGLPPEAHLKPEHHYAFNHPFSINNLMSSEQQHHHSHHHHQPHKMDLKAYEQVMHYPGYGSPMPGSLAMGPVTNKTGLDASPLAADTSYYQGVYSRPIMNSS
Chain of Bile acid receptor (Homo sapiens) (Q96RI1 whole entry, looked up): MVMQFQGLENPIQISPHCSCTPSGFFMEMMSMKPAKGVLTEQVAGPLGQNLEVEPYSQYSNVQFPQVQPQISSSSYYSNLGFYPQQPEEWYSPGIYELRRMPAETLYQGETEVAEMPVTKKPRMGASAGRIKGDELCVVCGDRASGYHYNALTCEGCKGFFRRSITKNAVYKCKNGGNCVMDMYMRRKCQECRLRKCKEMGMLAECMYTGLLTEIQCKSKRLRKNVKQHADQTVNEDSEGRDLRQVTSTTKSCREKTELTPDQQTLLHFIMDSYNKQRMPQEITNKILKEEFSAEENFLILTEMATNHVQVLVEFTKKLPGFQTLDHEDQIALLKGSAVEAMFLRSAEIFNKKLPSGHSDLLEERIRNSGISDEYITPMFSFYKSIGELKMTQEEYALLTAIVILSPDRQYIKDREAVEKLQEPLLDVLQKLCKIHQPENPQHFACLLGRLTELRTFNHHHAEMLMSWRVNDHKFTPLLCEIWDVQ
Chain of Retinoic acid receptor alpha (Homo sapiens) (P10276 whole entry, looked up): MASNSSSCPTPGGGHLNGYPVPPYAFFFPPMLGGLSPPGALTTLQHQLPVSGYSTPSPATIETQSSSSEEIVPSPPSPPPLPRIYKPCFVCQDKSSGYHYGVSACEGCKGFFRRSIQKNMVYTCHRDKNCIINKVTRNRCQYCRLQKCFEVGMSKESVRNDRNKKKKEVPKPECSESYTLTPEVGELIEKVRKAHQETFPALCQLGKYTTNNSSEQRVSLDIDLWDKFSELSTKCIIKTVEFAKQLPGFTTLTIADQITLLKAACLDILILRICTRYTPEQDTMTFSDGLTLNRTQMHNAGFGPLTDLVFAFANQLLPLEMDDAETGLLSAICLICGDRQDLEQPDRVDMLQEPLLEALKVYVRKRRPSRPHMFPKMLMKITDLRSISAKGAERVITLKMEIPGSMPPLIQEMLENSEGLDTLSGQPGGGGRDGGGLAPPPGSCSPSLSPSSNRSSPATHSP

CNC(=O)CSP(=O)(OC)OC
inactive: all assays above

Oc1cccc(-c2ccccc2)c1
active: [1] 65.1 µM | [3] 73.5 µM | [10] 6.35 µM
not listed: [19]
inactive: all other assays above

O=C(CCl)Nc1ccccc1
inactive: [1] | [4] | [7] | [10] | [11] | [12] | [20]
active: [2] 44 µM | [3] 5.35 µM | [5] 147 µM | [6] 73.5 µM | [8] 44.4 µM | [9] 167 µM | [13] 83.2 µM | [14] 161 µM | [15] 25.5 µM | [16] 54.4 µM | [17] 177 µM | [18] 54.9 µM

O=C1C=CC(=O)c2ccccc21
inactive: all assays above

CC(C)(COCC1CO1)COCC1CO1 (configuration not stated)
not listed: [19]
inactive: all other assays above

CCOc1ccc(N)cc1
inactive: all assays above

O=S1OC[C@@H]2[C@H](CO1)[C@]1(Cl)C(Cl)=C(Cl)[C@@]2(Cl)C1(Cl)Cl (some centres not stated)
active: [1] 100 µM | [10] 2.77 µM
not listed: [20]
inactive: all other assays above

CCCCC(CC)COC(=O)Cl (configuration not stated)
not listed: [19]
inactive: all other assays above

C=CC(F)(C(F)(F)F)C(F)(F)C(F)(F)F (configuration not stated)
inactive: all assays above

C1CCC(C2CCCCC2)CC1
not listed: [17]
inactive: all other assays above

ClCc1ccccc1CCl
active: [1] 59.7 µM | [6] 33.4 µM | [8] 29.5 µM | [11] 15.7 µM | [12] 33.4 µM | [15] 33.4 µM | [16] 33.4 µM | [18] 45.9 µM
not listed: [14] | [19]
inactive: all other assays above

O=C(O)C1(c2ccc3c(c2)OC[C@H](Cc2ccc(-c4ccccc4)cc2)[C@H]3O)CCCC1
active: [1] 19.7 µM | [18] 2.83 µM
not listed: [10] | [17] | [19]
inactive: all other assays above

Cc1cccc(OP(=O)(Oc2cccc(C)c2)Oc2cccc(C)c2)c1
not listed: [10]
inactive: all other assays above

O=S(=O)(F)C(F)(F)C(F)(F)C(F)(F)C(F)(F)F
not listed: [9]
inactive: all other assays above
